# IL1B secr inh: qHTS for Inhibitors of Inflammasome Signaling: IL-1-beta AlphaLISA Primary Screen; THP-1 LPS/ATP IL-1B secretion, AlphaLISA, 16 h; hits give low values; activity change, % at 57.5 µM; actives 4.7% (n = 360,000); in the data active = activity change below about -50%; inconclusive = mostly about -30% to -49%
#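 THP-1 cells pretreated 1 hr with compounds (up to 57.5 uM final), then stimulated with LPS (250 ng/mL final) plus ATP (1.25 mM final); secreted IL-1B measured by AlphaLISA after 16 hr, decreased signal indicating inhibition.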
# TDP1 block: qHTS Assay for Inhibitors of Tyrosyl-DNA Phosphodiesterase (TDP1). Tyrosyl-DNA phosphodiesterase 1 (Homo sapiens), Q9NUW8. AID 485290, 2010. actives 0.28% (n = 350,000). recombinant TDP1, AlphaScreen DNA substrate cleavage. Potency, µM (doses to about 130 µM), inactives show at the highest dose activity change, negative = inhibition, hits mostly inhibitors; note: potency is the fitted concentration of half-maximal effect; nearly all actives have a fitted effect of over 40% in size
# Target sequence (Q9NUW8 whole entry, looked up): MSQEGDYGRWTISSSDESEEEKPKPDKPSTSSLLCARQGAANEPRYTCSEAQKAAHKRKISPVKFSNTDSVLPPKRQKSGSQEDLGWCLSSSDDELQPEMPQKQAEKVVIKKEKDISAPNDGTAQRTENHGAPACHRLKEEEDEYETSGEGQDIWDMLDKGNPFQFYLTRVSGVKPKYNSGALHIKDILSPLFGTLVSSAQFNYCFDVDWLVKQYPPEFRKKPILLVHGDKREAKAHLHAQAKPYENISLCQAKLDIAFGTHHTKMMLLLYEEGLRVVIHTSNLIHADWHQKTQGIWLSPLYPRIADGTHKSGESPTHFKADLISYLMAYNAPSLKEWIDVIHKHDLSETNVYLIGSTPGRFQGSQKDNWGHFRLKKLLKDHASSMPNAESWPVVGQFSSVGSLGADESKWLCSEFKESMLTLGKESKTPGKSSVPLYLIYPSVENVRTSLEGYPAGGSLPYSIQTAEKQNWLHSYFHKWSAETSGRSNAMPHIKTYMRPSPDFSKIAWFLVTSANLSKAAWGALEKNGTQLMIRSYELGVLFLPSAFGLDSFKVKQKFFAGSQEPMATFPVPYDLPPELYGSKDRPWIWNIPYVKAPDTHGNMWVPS
#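 AlphaScreen read-out: signal falls as enzyme removes the 3' tyrosine-FITC from a 5'-biotinylated DNA oligo (15 nM, 5 min, RT). Enzyme was E. coli-made recombinant Tdp1 at 1 nM, exposed to compound for 15 min beforehand; beads 10 ug/ml, 10 min.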
# Giardia killer: Small Molecules that selectively kill Giardia lamblia: qHTS | activity change, % at 7.66 µM, hits read low | AID 540267, 2011 | Giardia lamblia trophozoite viability | actives 0.15% (n = 340,000); in the data active = activity change below about -80%; inconclusive = between about -30% and that limit;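 note: parasites exposed to compound for two days anaerobically before the ATP read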
#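 Media and compound were dispensed first, then trophozoites at 100 cells/well; plates sat 48 hrs at 37 deg C without oxygen before ATP luminescence reagent was added and read after 15-30 min at room temperature.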
# DT40 TDP1 CPT: qHTS for Inhibitors of human tyrosyl-DNA phosphodiesterase 1 (TDP1): qHTS in cells in presence of CPT. Potency, µM (doses to about 46.2 µM), inactives show at the highest dose activity change, negative = growth inhibition, most hits filed as inhibitors. actives 12% (n = 420,000). chicken DT40 Tdp1-/-;hTDP1 cells + 20 nM CPT, ATP luminescence, 48 h; note: potency is the fitted concentration of half-maximal effect; nearly all actives have a fitted effect of over 55% in size
#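 Chicken DT40 Tdp1-/- cells complemented with human TDP1, 400 cells/well, exposed to compounds plus 20 nM camptothecin for at least 48 h at 37 C; viability read as ATP content by CellTiter-Glo luminescence.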
# DT40 TDP1 no CPT: qHTS for Inhibitors of human tyrosyl-DNA phosphodiesterase 1 (TDP1): qHTS in cells in absence of CPT; DT40 Tdp1-/- hTDP1 cells, no CPT, ATP luminescence, 48 h; Potency, µM (top dose mostly 46.2 µM), for inactives: at the highest dose activity change, negative = growth inhibition, actives largely listed as inhibitors; actives 15% (n = 420,000); AID 686978, 2013; note: potency is the fitted concentration of half-maximal effect; nearly all actives have a fitted effect of over 55% in size
#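 Stably hTDP1-transfected Tdp1-null chicken DT40 cells were treated with library compounds minus camptothecin and grown for at least 48 hr at 37 °C, after which cellular ATP was quantified by luminescence.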
# ELG1 repair inh: qHTS screen for small molecules that inhibit ELG1-dependent DNA repair in human embryonic kidney (HEK293T) cells expressing luciferase-tagged ELG1 | AID 504467, 2011 | actives 2.3% (n = 330,000) | HEK293T ELG1-luciferase reporter, luminescence, 16 h; DNA damage induced by 5-fluorouridine | Potency, µM (titrated, usually from 46.1 µM), without a hit: at the highest dose activity change, negative = inhibition, hits mostly inhibitors; note: potency is the fitted concentration of half-maximal effect; nearly all actives have a fitted effect of over 55% in size
#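 5-Fluorouridine DNA damage + compound/DMSO, 2,000 cells/well, 16 h, 37 °C/5% CO2. ONE-Glo, 30 min RT, luminescence. Readout = decrease in reporter signal.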
# Numbers without * were called inactive; ? = inconclusive; . = no result given; ! = repeats disagree; [ ] = another dose, or the depositor's remark. Only some compounds are listed: those with a hit (about 19% of all), similar ones and a draw of the others. Unless noted, calls come from the whole dose curve; as a rule, active = well fitted curve in the direction sought with a large enough effect; inconclusive = small, poorly fitted or top-dose-only effect, or another doubt; inactive = no such curve, though single readings can be large; an effect the other way counts as inactive or inconclusive. % is set by controls: 0 for no effect and ±100 for the full control effect.
SMILES,IL1B secr inh,TDP1 block,Giardia killer,DT40 TDP1 CPT,DT40 TDP1 no CPT,ELG1 repair inh
Fc1ccc(-c2nc3ccc(Br)cn3c2Cc2cccc(Cl)c2)cc1,-8,.,.,?,?,.
Cc1nc(SCC(=O)c2cc3ccccc3oc2=O)c(C#N)c(-c2cccs2)c1C(=O)Nc1ccccc1,-3,6%,-16,21µM*,?,?
Cc1nc2c(-c3ccc(F)cc3)cnn2c2c1CCC2,45,-11%,3,-9%,?,?
CC(NNC(=S)N1CCCCCC1)c1ccc2ccccc2n1 (centres undefined),85,.,.,0.0082µM*,0.0082µM*,.
OCc1nc2ccccc2n1Cc1ccc(Cl)cc1,-19,1%,-19,?,?,-10%
CCCCN(CC)Cc1ccc(CNC(=O)Nc2ccc(OCC)cc2)o1,-7,-2%,-15,?,?,9%
CCOC(=O)N1CCN(C(=O)c2ccc(CN(c3ccccc3)S(C)(=O)=O)cc2)CC1,-11,1%,10,-19%,-28%,-2%
Cc1cc(C)c(C)c(S(=O)(=O)N2CCC(C(=O)Nc3ccccc3N3CCOCC3)CC2)c1C,-7,-6%,-9,?,15µM*,?
COc1cc(/C=C2/N=C(c3ccccc3)OC2=O)c(F)cc1OCc1ccccc1,.,.,6,.,.,.
COc1ccc2c(c1)OC(C)CN(CCNC(=O)c1csc(-c3cccs3)n1)C2 (centres undefined),.,.,.,-6%[9.04 µM],-14%,.
CC(C)CCNC(=O)C1CCC(CNS(=O)(=O)c2ccc(Cl)cc2)CC1 (centres undefined),7,.,-26,-3%,2%,?
CN1CCN(C(=O)C2=C[C@@H](c3coc4ccccc4c3=O)C[C@@H](OCc3ccc(CO)cc3)O2)CC1,12,1%,-6,2%,-8%,-4%
CCOC(=O)CCN1C(=O)[C@H]2[C@H]3[C@H](O)[C@H](O)C/C(=N/OC/C=C(\C)CCC=C(C)C)[C@H]3CC[C@@H]2C1=O,.,9%[21 µM],.,.,.,.
COc1cccc(OC)c1OCC(=O)Nc1ccc(S(=O)(=O)N2CCCC2)cc1,15,-1%,-2,?,?,?
COc1ccc(N(C(=O)c2ccco2)C(C(=O)NC2CCCC2)c2ccc(N(C)C)cc2)cc1 (centres undefined),-21,5%,-5,?,16µM*,-7%
Cc1cccc(C(=O)OCc2cc(=O)n3nc(C4CC4)sc3n2)c1,.,-1%,.,-4%,-8%,.
O=C(CN1CCCC1)Nc1ccc(Cl)cc1C(F)(F)F,-11,3%,12,23µM*,?,10%
O=C(CCNS(=O)(=O)c1ccc(F)c(F)c1)NCCN1CCOCC1,35,-1%,2,-18%,1%,24%
CC1Cc2ccccc2N1CC(=O)NC(=O)NC1CCCCC1 (centres undefined),35,3%,8,18µM*,-17%,3%
CN1CCc2c(sc3c2C(=O)NC(c2ccccc2)N3)C1 (centres undefined),-6,3%,-11,?,23µM*,?
Cc1ccc(S(=O)(=O)/N=C2\SC(CC(=O)Nc3ccc(F)cc3)C(=O)N2c2ccccc2)cc1 (centres undefined),14,6%,10,-2%,-17%,12%
CCCCOc1ccc(S(=O)(=O)NC(=O)C2(C)CCN2C(=O)c2c(C)noc2C)cc1 (centres undefined),14,.,.,-20%,-12%,.
COC(=O)/C=C/C(C)=C/C=C/C(C)=C/C=C/C=C(C)/C=C/C=C(C)/C=C/C(=O)O,.,.,.,-10%,?,.
O=C(CSC(=S)N1CCCC1)N1CCN(S(=O)(=O)c2cccc([N+](=O)[O-])c2)CC1,-4,3%,-8,7%,-1%,6%
COc1cccc(N2CCN(c3ncnc4onc(-c5ccc(Cl)cc5)c34)CC2)c1,.,4%,.,?,16µM*,.
SMILES,IL1B secr inh,TDP1 block,Giardia killer,DT40 TDP1 CPT,DT40 TDP1 no CPT,ELG1 repair inh
CCc1ccc(N2CSC3=C(C#N)C(c4cccs4)CC(=O)N3C2)cc1 (centres undefined),-2,0%,-8,?,16µM*,?
O=C1C=C(c2ccccc2C(F)(F)F)C[C@@H](c2ccc3c(c2)OCO3)C1,-13,-2%,0,?,18µM*,?
CCn1c(COc2ccc(=O)n(-c3ccccc3)n2)nnc1SCc1ccccc1C,-8,6%,-5,16µM*,?,-3%
Cc1cc(=O)[nH]c(SCC(=O)Nc2ccc3c(c2)CCC3)c1C#N,30,2%,?,1%,-4%,?
COc1cc2nc(/C=C/c3cc(OC)c(OC)c(OC)c3)sc2cc1SC,-26,3%,13,5.8µM*,5.8µM*,12µM*
COc1ccc(-c2cc(-c3ccccc3)n[nH]2)c(O)c1,-93*,5%,15,-10%,-20%,?
Oc1csc(Cc2nc(-c3ccc4ccccc4c3)cs2)n1,35,8%,-12,?,15µM*,?
O=C(O)c1c(-c2ccccc2)cnc2ccccc12,25,.,.,3%,4%,.
COc1ccccc1N1CCN(C(=O)/C=C/c2ccccc2)CC1,4,0%,4,?,16µM*,10%
COc1ccc(C)cc1NC(=O)COC(=O)c1c(-c2ccccc2)noc1C,?,.,.,23µM*,23µM*,.
O=C(COc1cccc(F)c1)N[C@@H](Cc1ccccc1)c1nc2ccccc2[nH]1,-19,5%,-14,-19%,?,-18%
CC(C)C1C(=O)N(Cc2cn(CCC3OCCCO3)nn2)CCS(=O)(=O)N1Cc1ccc(-c2ccc(Cl)cc2)cc1 (centres undefined),40,.,.,?,23µM*,.
COc1ccccc1-n1c(SCC(=O)N2CCc3ccccc32)nc2c(c1=O)SCC2,-16,9%,10,9.2µM*,7.3µM*,?
CCCCNc1cc(NC2CCCCC2)c2c3c(onc13)-c1ccccc1C2=O,.,12%,.,?,?,.
Cc1ccc2[nH]c3c(Cl)ncnc3c2c1,.,.,-28,18%,-17%,?
C[C@H]1CN([C@@H](C)CO)C(=O)CCCn2nncc2CO[C@@H]1CN(C)Cc1ccccc1C(F)(F)F,-11,.,.,18µM*,-21%,.
O=C(Nc1ccc(Cl)cc1)N(C1=NCCC1)c1ccc(OC(F)F)cc1,-17,-5%,0,-16%,?,?
